Results taken from the supplement of paper PMC10338343.
± gives the standard deviation. Over roughly 8,200 sequences, “pre-steady-state target cleavage rate” has its median near 0.024; the highest 2% begin near 1.3. The sample as a whole holds a higher share of the highest values than the screen did.

System: MIWI (PIWIL1) piRISC loaded with L1MC piRNA (30 nt)
Assay: pre-steady-state target cleavage rate (min^-1); MIWI and MILI are mouse PIWI proteins and EfPiwi is from a freshwater sponge; tags in brackets are library labels; higher = faster piRNA-guided slicing of the target
Conditions: guide: L1MC piRNA 5'p-UAACUAAAUACUAUGCAAGCUGUAGGUCCU
How it was run: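 At 33 °C in HEPES–potassium acetate buffer, a transcribed, DNA-blocked target RNA library […] was exposed for 0–8 or 0–960 min to 1 nM active affinity-purified piRISC carrying a single synthetic guide, with or without 500 nM GTSF1 partner protein. Uncleaved targets were sequenced and normalised to depth and to weakly complementary targets. With three trials pooled and k3 capped at 0.0001 min^-1, a burst-and-steady-state fit produced the pre-steady-state cleavage rate.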

[1] = auxiliary factor: 500 nM mouse GTSF1
[2] = auxiliary factor: none (no GTSF1)
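Also: 1 nM active piRISC with 0.1 nM target library at 33 °C single turnover.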

Sequence	pre-steady-state target cleavage rate [1]	pre-steady-state target cleavage rate [2]
UCGACCUACAGCUUGCAAGUAUUUAGUUA	0.427 ± 0.038	0.00682 ± 0.0023
UCCUCCUACAGCUAGCAUAGUAUUUAGUUA	0.838 ± 0.03	0.016 ± 0.0034
UGGACCUACAGCUUGGAUAGUAUUUAGAAA	0.342 ± 0.047	0.0107 ± 0.003
UGGACCAACUGCUUGCAUAGUAUUUAGUUA	1.27 ± 0.055	0.0655 ± 0.011
UGGAGGUACAGCUUGCAUAGUAUUUAGUAA	0.794 ± 0.065	0.0463 ± 0.0071
UCCUCCUACAGCAUGCAUAGUAUUUAGUUA	1.2 ± 0.051	0.0219 ± 0.0048
UCCACCUACAGCUUGGAUAGUAUUUAGUUA	1.44 ± 0.056	0.0469 ± 0.0082
UCGCACCUACAGCUUGCAUAGUAUUUAGUUA	1.06 ± 0.13	0.0648 ± 0.015
UGGAGGUACAGCUUGCAUAGUAUUUAGUUA	1.35 ± 0.064	0.0828 ± 0.015
UCCUGGAUCAGCUUGCAUAGUAUAUAGUAA	0.458 ± 0.054	0.0134 ± 0.0052
UCCUGGAUGUCGAUGCAUAGUAUUUUGUUA	0.00674 ± 0.0031	–
UCCUGGAACAGCUUGGAUAGUAUUUACUUA	0.0518 ± 0.0087	0.0182 ± 0.0036
UCCUGGAACAGCUGGCAUAGUAUUUAGUUA	0.759 ± 0.038	0.0271 ± 0.0057
UGGACCAUACAGCUUGCAUAGUAUUUAGUUA	1.3 ± 0.066	0.0868 ± 0.013
AGGACCUACAGCUUGCUAUAGUAUUUAGUUA	0.137 ± 0.037	–
UCCUGGAUGAGCUUGCAUACUAUUUAGAUA	0.0538 ± 0.017	0.00863 ± 0.0041
AGGACCUACACUUGCAUAGUAUUUAGUUA	1.15 ± 0.043	0.0736 ± 0.016
UGGACCUACAGCUUAGCAUAGUAUUUAGUUA	1.45 ± 0.08	0.0281 ± 0.0051
UCCACCUCACAGCUUGCAUAGUAUUUAGUUA	1.06 ± 0.051	0.0701 ± 0.012
UGGACCUACAGCUUGCAUACUAUUUUCAAA	0.0881 ± 0.021	–
UCGCCUACAGCUUGCAUAGUAUUUAGUUA	1.5 ± 0.066	0.0743 ± 0.014
UCCUCCUACAGCUUGCAUUGAAUUUAGUUA	0.183 ± 0.018	0.00617 ± 0.0025
UGGACCGACAGCUUGCAUAGUAUUUAGUUA	1.45 ± 0.076	0.0713 ± 0.013
UCGACCUACAGCUUGCAUAGUAAUUAGUUA	1.08 ± 0.049	0.0469 ± 0.012
UGGACCUACAGCUUGCUAAGUAUUUAGUUA	0.2 ± 0.022	0.00384 ± 0.002
AGGACCUACGCUUGCAUAGUAUUUAGUUA	1.27 ± 0.066	0.0719 ± 0.013

Sequence	pre-steady-state target cleavage rate [1]	pre-steady-state target cleavage rate [2]
UCCAGCUACAGCUUGCAUAGUUUUUAGUUA	0.253 ± 0.026	0.0203 ± 0.0032
UGGAGCUACAGCUUGGAUAGUAUUUAGUUA	1.11 ± 0.083	0.0533 ± 0.0083
AGGACCUACAGCAUCCAUAGUAUUUAGUUA	0.319 ± 0.053	–
UGGACCUACAGGUUGCAAAGUAUUUAGUUA	1.33 ± 0.082	0.02 ± 0.0043
UCCUCCUACAGCUUAGCAUAGUAUUUAGUUA	1.31 ± 0.054	0.0108 ± 0.0023
UCGACCUUCAGCUUGCAUAGUAUUUAGAAA	0.659 ± 0.064	0.0103 ± 0.0029
UCCUGCUACAGUCUUGCAUAGUAUUUAGUUA	0.643 ± 0.033	0.0274 ± 0.005
UCCUGGAACACUUGCAUAGUAUUUAGUUA	0.596 ± 0.032	0.0132 ± 0.0044
UCGACCUACACUUGCAUAGUAUUUAGUUA	1.09 ± 0.045	0.0331 ± 0.0076
UCGUGGUACAGCUUGCAUAGUAUUUAGUUA	1.23 ± 0.038	0.0818 ± 0.014
UCCUGGAUGUCCAUGCAUAGUAUUUUGUUA	0.00484 ± 0.0039	–
AGGACCUACAGCUUGCUUAGUAUUUAGAAA	0.486 ± 0.063	0.00737 ± 0.0028
UCCUGGAUGUGCUUGCAUACUAUUUAGUUA	0.0877 ± 0.01	0.0191 ± 0.0037
UCCUGGAAGUCCUUGCAUAGUAUUUAGUUA	0.175 ± 0.02	0.0104 ± 0.0031
UCCUCCUACAGCUUGCAUUGUAUUUAGUUA	0.952 ± 0.034	0.0245 ± 0.0055
UCCUGGAUGUCCUUGGAUAGUAUUUUGUUA	0.0668 ± 0.017	–
UCCACCUACAGGUUGCAUAGUAUUUACAAA	0.336 ± 0.052	–
UCGACCUACUAGCUUGCAUAGUAUUUAGUUA	0.784 ± 0.042	0.0512 ± 0.01
UCCUCCUACAGCUUGCAUACUAUUAAGUUA	0.147 ± 0.022	0.00892 ± 0.0014
UCCUGGAACAGCUUGCACAGUAUUUAGUUA	1.01 ± 0.035	0.0853 ± 0.018
UGGACCUACAGCUUGCAUGGUAUUUAGUUA	1.38 ± 0.079	0.0478 ± 0.01
UCCUGGAACAGCUUGCAUACAAUUUAGUAA	0.0102 ± 0.0056	–
UCGACGUACAGCUUGGAUAGUAUUUAGUUA	1.24 ± 0.042	0.0503 ± 0.0083
UCCACCUGCAGCUUGCAUAGUAUUUAGUUA	1.15 ± 0.13	0.0541 ± 0.011
UGGACCUACAGCUUGCAUAGUAUUUACUUA	0.24 ± 0.021	0.0361 ± 0.0058
UCCUGGAUCAGCUUGCAUAGUAUUAUGUAA	0.0189 ± 0.0065	0.00377 ± 0.0026

Sequence	pre-steady-state target cleavage rate [1]	pre-steady-state target cleavage rate [2]
UGCACCUACAGCUUGCAUAGUAUUUACUUA	0.46 ± 0.056	0.0724 ± 0.017
UCCUCCUACAGCUUGCAUAGUAUAAUGUUA	0.346 ± 0.027	0.0146 ± 0.0024
UCCUGGAUGUGCUUGCAUAGUAUUUUAGUUA	0.128 ± 0.018	0.021 ± 0.0069
UGGACCUACAGCUAGCAUAGUAUUUAGUAA	1.08 ± 0.065	0.016 ± 0.0033
UCGACCGUACAGCUUGCAUAGUAUUUAGUUA	1.26 ± 0.046	0.0719 ± 0.013
UGCACCUACAGCUAGCAUAGUAUUUAGUUA	1.22 ± 0.097	0.0194 ± 0.0043
UCCACCUACAGCUUGCUAUGUAUUUAGAAA	0.00878 ± 0.0045	–
AGGACCAACAGCUUGCAUAGUAUUUAGAUA	0.509 ± 0.045	0.0557 ± 0.011
UCCUCCUACAGUUGCAUAGUAUUUAGUUA	0.742 ± 0.046	0.00376 ± 0.0017
UCGACCUACAGCUUGCAAAGUAUUUAGUUA	1.47 ± 0.056	0.0377 ± 0.0085
UGCACCAACAGCUUGCAUAGUAUUUAGUUA	1.23 ± 0.056	0.0613 ± 0.0098
UGGACCUACAGCUUGCAUAGUAUUUAGUCA	0.934 ± 0.05	0.0559 ± 0.011
AGGACCUGACAGCUUGCAUAGUAUUUAGUUA	1.17 ± 0.07	0.067 ± 0.011
UCCUGGAUGAGCUUGCAAAGUAUUAAGUUA	0.331 ± 0.035	0.00974 ± 0.0037
UGGACCUACGAGCUUGCAUAGUAUUUAGUUA	0.657 ± 0.11	0.0557 ± 0.013
UGGACCUACAGCUUGCAUAGUAUUUUAGUUA	1.38 ± 0.079	0.0467 ± 0.012
UCGACCAACAGCUAGCAUAGUAUUUAGUUA	1.08 ± 0.046	0.0286 ± 0.0073
UCGACCUACAGCUUGCAUAGAAUUUUCAAA	0.369 ± 0.059	–
UCCUGGAUGUCGAUGCAUAGUAUUGAGUUA	0.02 ± 0.006	–
UCCACCUACAGCUUGCAUUGUAUUUACAAA	0.112 ± 0.024	–
UGGACCUACAGCUUGCUUAGUAUAUAGUUA	0.842 ± 0.063	0.0175 ± 0.0052
UGGACCUACAGCUUGCAUAGUAUAUUAGUUA	1.33 ± 0.079	0.0409 ± 0.0089
UCGACCUUCUGCUUGCAUAGUAUUUAGUUA	1.45 ± 0.048	0.0653 ± 0.011
UCGACCUUACAGCUUGCAUAGUAUUUAGUUA	1.47 ± 0.057	0.091 ± 0.02
UGAGACCUACAGCUUGCAUAGUAUUUAGUUA	1.49 ± 0.1	0.0826 ± 0.015
UCCACCUACAGCUUGCAUAGUAAAUAGUUA	0.426 ± 0.039	0.00722 ± 0.0018
